Source: PubChem BioAssay AID492960 (National Center for Advancing Translational Sciences (NCATS), 2010)
Results filed as inconclusive are left out. Activity calls are given as the source filed them. Calls come from the whole dose curve; as a rule, active = well fitted curve in the direction sought with a large enough effect; inconclusive = small, poorly fitted or top-dose-only effect, or effect the other way, or another doubt; inactive = no such curve, though single readings can be large or run the other way.

Assay: Secondary Assay for lipid storage modulators: HepG2 cell LDSA assay for probe SAR
Settings: HepG2 lipid droplet BODIPY, laser-scanning cytometry, 18-24 h; series mostly up to 46.1 µM
From the text: NIH Molecular Libraries Probe Production Centers Network [MLPCN] NIH Chemical Genomics Center [NCGC] MLPCN Grant: 1 R03 MH085686-01 Assay Submitter (PI): Beller, Mathias; Max-Planck-Institut fur Biophysikalische Chemie NCGC Assay Overview: Storing lipids as a reservoir for energy or the anabolism of elementary metabolites is a common feature of probably all cells and is conserved from bacteria to humans. The universal cellular lipid storage organelle is the so-called lipid storage droplet (LD). Although ubiquitous, LDs share a simple structure composed of a hydrophobic core that harbors the storage lipids, which is shielded by a droplet-specific phospholipid monolayer to which proteins are attached. The current model of LD biogenesis involves an incorporation of the lipid core into the membrane leaflets of the endoplasmic reticulum (ER) followed by a subsequent budding-like maturation of a LD, which ultimately pinches off. Once released, LD volume can increase by localized lipogenesis or fusion of existing droplet. Storage lipids are re-mobilized enzymatically by lipase activity. Lipase regulation in the adipocyte is heavily studied and involves multiple components including catecholamine signaling, the LD-associated proteins Perilipin and comparative gene identification (CGI-58) and at least two lipases named hormone sensitive lipase (HSL) and adipocyte triglyceride lipase (ATGL). LD regulation outside of the adipocyte is poorly understood and only few components are known. However, there is an urgent need to learn more about ectopic fat depots as mislocalized storage of lipids, for example in the liver or muscle, is an eminent health problem associated with insulin resistance or the metabolic syndrome.
NCGC Assay Protocol Summary: The assay was performed with HepG2 cells, using an oleic acid feeding protocol similar to the S3 assay. We dispensed 4 uL of cells to give 700 cells/well into Greiner bio-one 1,536-well plates (black walled, clear bottom). Triacsin C (Sigma-Aldrich T-4540), an inhibitor of long-chain fatty acyl CoA synthetase that blocks synthesis of triglycerides, was used as a positive control for lipid under-storage using a final concentration of 20 uM. The orexin antagonist, SB408124 - previously identified to stimulate lipid over-storage, was used as a positive control for lipid over-storage using a final concentration of 20 uM. A total of 23 nL of compound solution of different concentrations were transferred to the assay plates using a Kalypsys pin tool equipped with a 1,536-pin array containing 10-nL slotted pins (FP1S10, 0.457-mm diameter, 50.8 mm long; V&P Scientific). One microliter of oleic acid was added (400 uM final concentration), and the plate was lidded with stainless steel rubber gasket lined lids containing pinholes. After 18-24 h incubation at […] and 95% humidity, 4 uL of the dyes BODIPY 493/503 (Molecular Probes) and the Cell Tracker Red CMTPX dye (Molecular Probes) were added to the wells to stain lipid droplets and enumerate cell number, respectively. Fluorescence was detected by excitation of the fluorophores with a 488-nm laser on an Acumen Explorer (TTP Lab Tech). The total intensity in channel 2 (500-530 nm) reflected lipid droplet accumulation. Cells were detected using channel 3 (575-640 nm) with 5-um width and 100-um depth filters. The ratio of the number of objects in PMT channel 2 over the number of objects in PMT channel 3 was also calculated. Percent activity was computed relative to an internal control (100% inhibited lipid droplet deposition due to the presence of 20 uM Triacsin C), which was added to 32 wells/plate.

Potency, inactive:
CCOc1ccc(CCNC(=O)c2cc3ccccc3n2C)cc1OCC
Cc1ccc(-c2cnc(SCC(=O)Nc3nccs3)n2Cc2ccco2)cc1
CCOc1ccc(CCNC(=O)c2cc3sccc3n2Cc2cccnc2)cc1OCC
CC1(C)CCC(c2ccc(Cl)cc2)=C(CN2CCN(c3ccc(C(=O)NS(=O)(=O)c4ccc(N[C@H](CCN5CCOCC5)CSc5ccccc5)c(S(=O)(=O)C(F)(F)F)c4)cc3)CC2)C1
CCn1c(C(=O)NCCc2ccc(OC)c(OC)c2)cc2sccc21
CCOc1ccc(CCNC(=O)c2cc3sccc3n2Cc2ccc(-n3cncn3)cc2)cc1OCC
CCOc1ccc(CCNC(=O)c2cc3sc(CC)cc3n2C)cc1OCC
O=C(NC1CCCc2c1cnn2-c1ccc(F)cc1F)c1cccc(=O)[nH]1 (stereo not given)
CCOc1ccc(CCNC(C)=O)cc1OCC
CCOc1ccc(CCNC(=O)c2ccccn2)cc1OCC
O=C(NC1CCCc2c1cnn2-c1ccccc1F)c1cccc2nccnc12 (stereo not given)
O=C(NC1CCCc2c1cnn2-c1ccc(F)cc1F)c1ccc2cc[nH]c2c1 (stereo not given)
CCOc1ccc(CCNC(=O)c2cccc(C(=O)c3ccccc3)c2)cc1OCC
CCOc1ccc(CCNC(=O)c2cc3sccc3n2Cc2cccc(C)c2)cc1OCC
O=C(NC1CCCc2c1cnn2-c1ccc(F)cc1F)c1cccs1 (stereo not given)
CCOc1ccc(CCNC(=O)c2cc3sccc3n2Cc2ccc(Cl)c(F)c2)cc1OCC
CN(C)CC(=O)NC1CCCc2c1cnn2-c1ccc(F)cc1F (stereo not given)
Cc1cc2c(cc1C1(c3ccc(C(=O)O)cc3)CC1)C(C)(C)CCC2(C)C
CCOc1ccc(CCNC(=O)c2cc3sccc3n2Cc2ccc(OC(F)F)cc2)cc1OCC
CCOc1ccc(CCNC(=O)c2cc3ccccc3o2)cc1OCC
CCn1c(C(=O)NCCc2ccc(OC)cc2)cc2sccc21
Cc1cc(SCc2sc(-c3ccc(C(F)(F)F)cc3)nc2C)ccc1OCC(=O)O
CCCn1c(-c2ccc(OC)cc2)cnc1SCC(=O)Nc1nc(C)c(C)s1
Cc1csc(NC(=O)CSc2ncc(-c3ccccc3)n2Cc2ccco2)n1
CCOc1ccc(CCNC(=O)c2ccc3ccccc3n2)cc1OCC
O=C(NC1CCCc2c1cnn2-c1ccc(F)cc1F)c1ccc(C2(C(F)(F)F)N=N2)cc1 (stereo not given)
O=C(NC1CCCc2c1cnn2-c1ccc(F)cc1F)c1cnccn1 (stereo not given)
O=C(NCCc1ccc2c(c1)OCO2)c1cc2sccc2n1Cc1ccccc1
Cc1ccc(-c2cnc(SCC(=O)Nc3nc(C)cs3)n2Cc2ccco2)cc1
CCOc1ccc(CCNC(=O)c2cc3c(s2)CCC3)cc1OCC
O=C(NC1CCCc2c1cnn2-c1ccc(F)cc1F)c1cnon1 (stereo not given)
CCOc1ccc(CCNC(=O)C2=C(C)OCCO2)cc1OCC
O=C(NC1CCCc2c1cnn2-c1ccc(F)cc1F)C1CCCCC1 (stereo not given)
CCOC(=O)C1CCN(C(=O)C2(NC(=O)Nc3ccccc3Cl)CCCCC2)CC1
COc1ccc(-c2cnc(SCC(=O)Nc3nccs3)n2Cc2ccccc2)cc1
CCOc1ccc(CCNC(=O)C2CCCCC2)cc1OCC
COc1ccc(-c2cnc(SCC(=O)Nc3nc(C)cs3)n2Cc2ccco2)cc1

Potency, active:
COc1ccc(-n2ncc3c2CCCC3NC(=O)c2cnc(C)cn2)cc1 (stereo not given) 12.5 µM
O=C(Nc1ccccc1-c1cn2c(CN3CCNCC3)csc2n1)c1cnc2ccccc2n1 11.2 µM
CCOc1ccc(CCNC(=O)c2cc3sccc3n2Cc2ccccc2)cc1OCC 14.1 µM
